Measured values from PubChem BioAssay AID651812 (National Center for Advancing Translational Sciences (NCATS), 2012).
Hit rate of the full screen: of about 2,100 compounds, about 650 (31%) were called active. About 16% were inconclusive and are not listed. The list shows a part of the results. Values without a mark were called inactive. Calls come from the whole dose curve; as a rule, active = well fitted inhibition curve with a large enough effect; inconclusive = small, poorly fitted or top-dose-only effect; inactive = flat fitted curve, though single readings scatter.

Assay: qHTS for inhibitors of Vif-A3G interactions: Cherry picks; note: nearly all actives have a fitted effect of over 80% in size; for activity, negative = fluorescence increase: % of control where 0% means no effect
Details: HeLa A3G-eYFP + Vif (tagged APOBEC3G with the HIV-1 protein that degrades it), 24 h; Potency: eYFP fluorescence increase; series mostly up to 36.9 µM; activity, negative = fluorescence increase: at the top concentration
From the text: The recent discovery and characterization of host restriction factors, which provide a potent defense to invading retroviruses, has provided new targets for antiviral drug development. APOBEC3G (A3G) and APOBEC3F (A3F) are potent cytidine deaminases that block HIV-1 replication; HIV-1 expresses the Vif protein, which counteracts A3G and A3F by binding to them and inducing their proteasomal degradation. The Vif-A3G and Vif-A3F interactions provide two potential targets for development of small molecules which can interfere with the ability of Vif to degrade A3G or A3F. […] To identify inhibitors that can interfere with Vif mediated degradation of A3G and A3F, we have developed Hela cell lines that stably express A3G or A3F tagged with eYFP at the C-terminal end (A3G-eYFP or A3F-eYFP, respectively) and Vif. In the absence of an inhibitor, Vif induces degradation of A3G-eYFP and A3F-eYFP, and the cells are not fluorescent. In the presence of an inhibitor, it is expected that Vif will be unable to degrade A3G-eYFP and/or A3F-eYFP, resulting in an increase in yellow fluorescence. In this assay, Vif A3G was screened against the cherry picks ordered from the MLSMR. NIH Chemical Genomics Center [NCGC] NIH Molecular Libraries Probe Centers Network [MLPCN] MLPCN Grant: MH093245 Assay Submitter (PI): Vinay Pathak, National Cancer Institute
A3G-Vif cells were harvested from T225 flask and resuspended in phenol free OPTI-MEM medium with 5% FBS. Then 5 uL of 140,000 cells/mL resuspended cells was dispensed into each well of low base Aurora COC 1,536-well plates (black walled, clear bottom) using a Multidrop Combi dispenser. After overnight culture at 37 deg C with 5% CO2, a total of 23 nL of compounds at 5 selected concentrations from the NPC or positive control (2 mM stock of MG132) in DMSO was transferred to each well of the assay plate using a pintool (Kalypsys, San Diego, CA), and the plates were further incubated at 37 deg C with 5% CO2 for 24 hours. After that, the plates were measured on Acumen Explorer (TTP Lab Tech). The fluorescence was detected by 488 nm/Ex and […].
Potency is the fitted concentration of half-maximal effect.

SMILES | Potency | activity, negative = fluorescence increase
O=c1c2ccccc2nc(/C=C/c2ccccc2O)n1-c1ccc(Br)cc1 | 20.6 µM (active) | –
COCCNC(=O)c1c(NC(=O)c2ccc(Br)o2)n(Cc2ccccc2)c2nc3ccccc3nc12 | 20.6 µM (active) | –
O=c1[nH]c(CN2CC=C(c3ccccc3)CC2)nc2scc(-c3ccccc3)c12 | 23.1 µM (active) | –
COCCCNC(=O)c1c(NC(=O)c2ccco2)n(Cc2ccccc2)c2nc3ccccc3nc12 | – | 0.679%
O=C1NC(=O)N(c2ccc3c(c2)OCO3)C(=O)/C1=C\c1ccc(N2CCCCC2)o1 | 20.6 µM (active) | –
O=C1/C(=C/c2ccc3c(c2)OCO3)SC(=S)N1CCC(=O)N(CCO)c1ccccc1 | 23.1 µM (active) | –
CN(C)c1ccc(/C=C/C=C2/C(=O)NC(=O)N(c3ccccc3)C2=O)cc1 | 23.1 µM (active) | –
C=CCn1c(O)c(C(C)=Nc2ccc(N(CC)CC)cc2)c(=O)[nH]c1=O | – | -6.28%
O=C1NC(=O)N(c2ccc3c(c2)OCO3)C(=O)/C1=C/c1ccc(N2CCCCC2)o1 | 23.1 µM (active) | –
N#CC1=C(N)Oc2c(c(=O)sc3ccccc23)C1c1cccnc1 (configuration not stated) | – | -9.63%
Cc1ccccc1-n1c(/C=C/c2ccc(N(C)C)cc2)nc2ccccc2c1=O | 5.8 µM (active) | –
COC(=O)C1=C(C)N(Cc2ccco2)C(=O)/C1=C\c1ccc(N(C)C)cc1 | 13 µM (active) | –
COCCCn1c(=O)/c(=C\c2ccccc2OC(F)F)s/c1=C(/C#N)C(=O)NCCOC | 20.6 µM (active) | –
C=C1C(=O)OC2C1CCC(C)C1(O)C=CC(=O)C21C (configuration not stated) | – | 0.263%
CN1/C(=C\C=C2C(=O)NC(=O)NC2=O)C(C)(C)c2ccccc21 | 4.61 µM (active) | –
Cc1cc(/C=C2\C(=O)NC(=O)N(c3ccc(Br)cc3)C2=O)c(C)n1C | – | -0.904%
CC/C(=N\NC(=O)c1ccccc1O)c1c(O)n(Cc2ccccc2)c(=O)[nH]c1=O | 20.6 µM (active) | –
Cc1cccc(CN2CCCC(C(=O)c3cccc(OC(C)C)c3)C2)n1 (configuration not stated) | – | -4.3% [at 46.1 µM]
O=[N+]([O-])c1ccc(N2CCOCC2)c2c1no[n+]2[O-] | – | -16.4%
Cc1cc(N2CCCC2)ccc1C=C(C#N)C#N | 7.31 µM (active) | –
CCS(=O)(=O)N1N=C(c2cccc(NS(C)(=O)=O)c2)CC1c1ccccc1 (configuration not stated) | 18.4 µM (active) | –
CC(C)c1ccc(N2C(=O)NC(=O)/C(=C\C=C\c3ccco3)C2=O)cc1 | 17.7 µM (active) | –
Cc1cccc(-n2c(/C=C/c3ccc([N+](=O)[O-])o3)nc3ccccc3c2=O)c1 | 3.66 µM (active) | –
CC1=CC(=Cc2sc3ccccc3[n+]2C)C=C(C)O1 | 6.51 µM (active) | –
CCN(CC)c1ccc(N=Cc2c(O)n(Cc3ccccc3)c(=O)[nH]c2=O)cc1 | 7.31 µM (active) | –
CCCCNC(=O)/C(C#N)=c1\s/c(=C\c2ccccc2OC(F)F)c(=O)n1CCCOC | 16.4 µM (active) | –
CCN(CC)c1ccc(/C=C2\C(=O)NC(=S)N(C)C2=O)o1 | 12.5 µM (active) | –
